Measurements: PubChem BioAssay (NCATS)
Inconclusive results are not listed. Where a call stands in place of a potency, no number is given. A number with no mark means an inactive call. Active and inactive are the calls of the source. Calls come from the whole dose curve; as a rule, active = well fitted curve in the direction sought with a large enough effect; inconclusive = small, poorly fitted or top-dose-only effect, or another doubt; inactive = no such curve, though single readings can be large; an effect the other way counts as inactive or inconclusive.

Tests used:
[1] = test system: MKL-1; assay: qHTS assay to identify novel small-molecules to repurpose for Merkel cell carcinoma treatment (AID 1296009); conditions: MCC and control cell lines, CellTiter-Glo viability, 72 h; series mostly up to 46 µM; note: nearly all actives have a fitted effect of over 60% in size
How it was run: (§1)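 Dose-response viability screen; 72 hr exposure at 37 degree celsius; CellTiter-Glo added, 10 min room temperature, luminescence read; RLUs scaled between no-cell and DMSO wells.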

[2] = test system: UISO; assay: as above; conditions: MCC and control cell lines, CellTiter-Glo viability, 72 h; series mostly up to 46 µM
How it was run: as §1

[3] = test system: WaGa; assay: as above; conditions: MCC and control cell lines, CellTiter-Glo viability, 72 h; series mostly up to 46 µM
How it was run: as §1

[4] = test system: C33A; assay: Primary qHTS to identify gynecologic anti-cancer compounds using libraries of approved drugs and bioactive compounds (AID 1345084); conditions: Gynecologic cancer cell panel viability, ATPlite luminescence, 48 h; series mostly up to 57.5 µM; note: nearly all actives have a fitted effect of over 55% in size
How it was run: (§2)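 Cytotoxicity screen measuring ATP content by luciferase luminescence. Each compound is applied at five concentrations for 48 h at 37 C with 5% CO2.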

[5] = test system: CAOV3; assay: as above; conditions: Gynecologic cancer cell panel viability, ATPlite luminescence, 48 h; series mostly up to 57.5 µM
How it was run: as §2

[6] = test system: CASKI; assay: as above; conditions: Gynecologic cancer cell panel viability, ATPlite luminescence, 48 h; series mostly up to 57.5 µM
How it was run: as §2

[7] = test system: Es-2; assay: as above; conditions: Gynecologic cancer cell panel viability, ATPlite luminescence, 48 h; series mostly up to 57.5 µM
How it was run: as §2

[8] = test system: MKL-2; assay: qHTS assay to identify novel small-molecules to repurpose for Merkel cell carcinoma treatment (AID 1296009); conditions: MCC and control cell lines, CellTiter-Glo viability, 72 h; series mostly up to 46 µM; note: nearly all actives have a fitted effect of over 60% in size
How it was run: as §1

[9] = test system: HeLa; assay: Primary qHTS to identify gynecologic anti-cancer compounds using libraries of approved drugs and bioactive compounds (AID 1345084); conditions: Gynecologic cancer cell panel viability, ATPlite luminescence, 48 h; series mostly up to 57.5 µM; note: nearly all actives have a fitted effect of over 55% in size
How it was run: as §2
Potency is the fitted concentration of half-maximal effect.

Row | Compound | Potency [1] | Potency [2] | Potency [3] | Potency [4] | Potency [5] | Potency [6] | Potency [7] | Potency [8] | Potency [9]
1 | CN1CCN(C2=Nc3ccccc3Oc3ccc(Cl)cc32)CC1 | inactive | inactive | inactive | inactive | inactive | inactive | inactive | – | –
2 | Nc1c2c(nc3ccccc13)CCCC2O (centres undefined) | inactive | – | inactive | inactive | inactive | inactive | inactive | inactive | –
3 | CN(C(=O)CCCOc1ccc2[nH]c(=O)ccc2c1)C1CCCCC1 | inactive | inactive | inactive | inactive | inactive | inactive | inactive | inactive | inactive
4 | CCOC(=O)C1=C(C)NC(C)=C(C(=O)OC)C1c1cccc([N+](=O)[O-])c1 (centres undefined) | inactive | inactive | inactive | inactive | – | inactive | inactive | inactive | inactive
5 | CCn1nc(C(=O)O)c(=O)c2cc3c(cc21)OCO3 | inactive | inactive | inactive | inactive | inactive | inactive | inactive | inactive | inactive
6 | CCN(CC)CCNC(=O)c1ccc(NC(C)=O)cc1 | inactive | inactive | – | inactive | inactive | inactive | inactive | inactive | –
7 | COc1cc(Cc2cnc(N)nc2N)cc(OC)c1OC | inactive | inactive | inactive | inactive | inactive | inactive | inactive | inactive | inactive
8 | O=C(O)CN(CCN(CC(=O)O)CC(=O)O)CCN(CC(=O)O)CC(=O)O | inactive | inactive | inactive | inactive | inactive | inactive | inactive | inactive | inactive
9 | CCOC(=O)C1=C(C)NC(C)=C(C(=O)OC)C1c1cccc(Cl)c1Cl (centres undefined) | inactive | inactive | – | inactive | inactive | inactive | inactive | inactive | –
10 | Cc1nc2c([nH]1)c(=O)n(C)c(=O)n2Cc1ccco1 | inactive | inactive | inactive | inactive | inactive | inactive | inactive | inactive | inactive
11 | CCN(Cc1ccncc1)C(=O)C(CO)c1ccccc1 (centres undefined) | inactive | inactive | inactive | inactive | inactive | inactive | inactive | inactive | inactive
12 | C[N+](C)(C)CCOC(N)=O | inactive | inactive | inactive | inactive | – | inactive | inactive | inactive | inactive
13 | CCc1cccc(N(C)C(N)=Nc2cccc3ccccc23)c1 | inactive | inactive | – | inactive | inactive | inactive | inactive | – | inactive
14 | CC(=O)[C@]1(O)Cc2c(O)c3c(c(O)c2[C@@H](O[C@H]2C[C@H](N)[C@H](O)[C@H](C)O2)C1)C(=O)c1ccccc1C3=O | 119 nM (active) | 422 nM (active) | 106 nM (active) | 501 nM (active) | – | 1000 nM (active) | 1000 nM (active) | 94.4 nM (active) | –
15 | Cc1nc2sccn2c(=O)c1CCN1CCC(=C(c2ccc(F)cc2)c2ccc(F)cc2)CC1 | inactive | inactive | – | inactive | inactive | inactive | inactive | – | –
16 | O=C1CC2(CCCC2)CC(=O)N1CCCCN1CCN(c2ncccn2)CC1 | inactive | inactive | inactive | inactive | – | inactive | inactive | inactive | inactive
17 | CC(=O)OC(C)C[N+](C)(C)C (centres undefined) | inactive | inactive | inactive | inactive | inactive | inactive | inactive | – | –
18 | Cc1scc2c1N(C(=O)CN1CCN(C)CC1)c1ccccc1NC2=O | inactive | inactive | inactive | inactive | inactive | inactive | inactive | inactive | inactive
19 | CCN(CC)CCNC(=O)c1cc(S(C)(=O)=O)ccc1OC | inactive | inactive | inactive | inactive | inactive | inactive | inactive | inactive | inactive
20 | CNCCC(Oc1ccccc1OC)c1ccccc1 (centres undefined) | inactive | inactive | inactive | inactive | – | inactive | inactive | inactive | inactive
21 | C[n+]1cc2c3c(ccc2c2ccc4cc5c(cc4c21)OCO5)OCO3 | 1460 nM (active) | 1300 nM (active) | 1030 nM (active) | 2000 nM (active) | – | – | 8910 nM (active) | 651 nM (active) | –
22 | Cc1ccc(=O)n(-c2ccccc2)c1 | inactive | inactive | inactive | inactive | inactive | inactive | inactive | inactive | inactive
23 | CC(C)NCC(O)c1cc(O)cc(O)c1 (centres undefined) | inactive | inactive | inactive | inactive | inactive | inactive | inactive | – | –
24 | CC(C(=O)O)c1ccc(CC2CCCC2=O)cc1 (centres undefined) | inactive | inactive | inactive | inactive | inactive | inactive | inactive | inactive | inactive
25 | Cc1cccc(C)c1NC(=O)C(C)N (centres undefined) | inactive | inactive | inactive | inactive | inactive | inactive | inactive | inactive | inactive
